“And” between values parts separate entries of the source, which are not always exact repeats. Equal entries are not always repeated. This is part of a sample that, as a whole, favours compounds with a hit. Of some 83,000 tested, about 20% had one in any assay.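 96-well plates, one dose, 48 hours. Percent growth reported; active if below 10.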 A number with no mark means an inactive call. The source made the active and inactive calls.
system: HL-60(TB) leukemia; test: NCI-60 one-dose screen, 48 h (100 = growth as untreated, 0 = no growth, -100 = all killed); conditions: 10 µM unless noted

Row | Structure (SMILES) | growth
1 | CC1=C(C(=O)OCc2ccccc2)C(c2cccc3ccccc23)n2c(nc3ccccc32)N1 (configuration not stated) | 1.4% (active)
2 | COC(=O)c1ccc(-c2c(-c3ccccc3)c(F)c3oc(C(=O)OC)c(N)c3c2-c2ccccc2)cc1 | 105%
3 | O=C(Nc1cccc([N+](=O)[O-])c1)Nc1cccc([N+](=O)[O-])c1 | 92.4%
4 | COc1nccnc1NS(=O)(=O)c1ccc(NC2=C(Cl)C(=O)c3nc(C)ccc3C2=O)cc1 | 100%
5 | CC12CC[C@@H]3[C@]4(C)COC(c5cn[nH]c5-c5cccc(Br)c5)O[C@@H]4CC[C@@]3(C)[C@@H]1CC(C1=CCOC1=O)O2 (some centres not stated) | 13%
6 | O=C(CSc1nnc(-c2ccc(-c3nc4ccccc4[nH]3)cc2)o1)Nc1ccc(Br)cc1 | 43.1%
7 | O=C(N/N=C/c1ccc(-c2cccc([N+](=O)[O-])c2)s1)c1[nH]c2ccc(Br)cc2c1-c1ccccc1 | 81.4%
8 | O=C(CSc1nc2sc3c(c2c(=O)n1-c1ccc(Cl)cc1)CCCC3)NNC(=O)c1ccc(F)cc1 | 109%
9 | COc1cc(/C=C/C(=O)c2nnn(-c3ccc(Cl)cc3)c2C)cc(OC)c1OC | -5.43% (active)
10 | COc1cnc2c(c1)C(=O)c1c-2n(CCCNC(C)C)c(=O)c2cc(OC)c(OC)cc12 | 62.8%
11 | CCC(=O)c1c2c(c3ccc4c5ccccc5ccc4n13)C(=O)c1ccccc1C2=O | 90.1%
12 | C[C@H]1[C@@H](CC(=O)N[C@@H](Cc2coc3ccccc23)B(O)O)O[C@@H]2OC3(C)CC[C@H]4[C@H](C)CC[C@@H]1[C@@]24O3 | 11.2%
13 | CC(C)CSc1nc(NCCc2c[nH]c3ccccc23)c(C#N)c(-c2ccc(F)cc2)n1 | 49.7%
14 | CCOC(=O)/C(F)=C/C1CC1C(c1ccccc1)c1ccccc1 (configuration not stated) | -7.32% (active)
15 | N#Cc1ccc(-c2nn(-c3ccc(C(=O)O)cc3)cc2CNc2cc(Cl)cc(C(F)(F)F)c2)cc1 | 7.71% (active)
16 | Clc1cccc(Cl)c1/C=C/c1cc(/C=C/c2ccc(Br)cc2)c2ccccc2n1 | 101%

Row | Structure (SMILES) | growth
17 | O=C1C=CC(=CC=C2N(Cc3ccc4ccccc4c3)c3ccccc3N2Cc2ccc3ccccc3c2)C=C1 | -26.5% (active) and -21.5% (active)
18 | COc1ccc(N=Nc2c(N)nn3c(-c4cc5cc(Br)ccc5oc4=O)ccnc23)cc1 | 102%
19 | Cc1cc(C2(c3cc(C)c(OCC(O)CNc4c(C)n(C)n(-c5ccccc5)c4=O)cc3C(C)C)OC(=O)c3ccccc32)c(C(C)C)cc1OCC(O)CNc1c(C)n(C)n(-c2ccccc2)c1=O (configuration not stated) | 0.434% (active)
20 | COC(=O)c1c(C(=O)OC)c2c3ccccc3c3ccccc3n2c1C(=O)C(C)(C)C | 72.5%
21 | O=C(c1ccc(OCCN2CCOCC2)cc1)C1[C@H](c2ccc(Cl)cc2)[C@@H](c2ccccc2)NC12C(=O)Nc1ccc(Br)cc12 (some centres not stated) | -28.5% (active)
22 | O=C(c1ccc(Cl)cc1)C1[C@H](c2ccc(Br)cc2)[C@@H](c2ccccc2)NC12C(=O)Nc1ccccc12 (some centres not stated) | -32% (active)
23 | CC(=O)Nc1ccc(-c2cn(-c3cccc(C(=O)Nc4cc(CN5CCOCC5)cc(C(F)(F)F)c4)c3)nn2)cn1 | -54.3% (active)
24 | C/C(=N\NC(N)=S)c1ccc(Nc2nc(SC(C)C)nc(-c3ccccc3)c2C#N)cc1 | 89.9%
25 | COC(=O)c1c(C(=O)OC)c2c3ccccc3c3ccccc3n2c1C(=O)C(F)(F)F | 107%
26 | C/C(=N\N=C\c1cc([N+](=O)[O-])ccc1Cl)c1ccc2c(c1)Nc1ccccc1S2 | 84.6%
27 | COc1ccc2[nH]c(O)c(N=NC(=O)COc3ccc(NC(=O)Nc4ccccc4)cc3)c2c1 | 96%
28 | CC1CCCCN1CCCNC(=O)N/C(N)=N/c1nc2ccccc2s1 (configuration not stated) | 19.5%
29 | COc1cc2c(c(OC)c1OC)C(=O)CC(c1cccc(NC(=O)c3cc(NC(=O)[C@H](C)N)ccc3Cl)c1)O2 (some centres not stated) | 2.28% (active)
30 | CCc1ccc(SC2c3cc(OC)ccc3Oc3nc(N)c(C#N)c(N)c32)cc1 (configuration not stated) | -77.8% (active)
31 | COc1cc(-c2nc3cc(Cl)c(Cl)cc3[nH]2)ccc1OCc1nnc(-c2cccs2)o1 | 72%
32 | O=C(c1ccc(O)cc1)C1[C@H](c2ccccc2Br)[C@@H](c2ccccc2)NC12C(=O)Nc1ccccc12 (some centres not stated) | 19.8%

From PubChem BioAssay (NCI)
